Here are results for four compounds from PubChem BioAssay (EPA / NIEHS).

Assay [1] deals with human Tropomyosin Receptor Kinase A (TRKA), NTRK1 (gene 4914) (UniProt P04629). The assay is described as follows: NVS_ENZ_hTrkA: NovaScreen (NVS) Enzymatic Assay for human Tropomyosin Receptor Kinase A (TRKA) (AID 2283224). How it is done:
NVS_ENZ_hTrkA is a biochemical, single-readout assay that uses extracted gene-proteins in a cell-free assay. Measurements were taken 1 hour after chemical dosing in a 384-well plate.NVS_ENZ_hTrkA is one of one assay component(s) measured or calculated from the NVS_ENZ_hTrkA assay. It is designed to make measurements of enzyme activity, a form of enzyme reporter, as detected with fluorescence intensity signals by Fluorescence and electrophoretic mobility shift technology.Data from the assay component NVS_ENZ_hTrkA was analyzed into 1 assay endpoint. This assay endpoint, NVS_ENZ_hTrkA, was analyzed in the positive analysis fitting direction relative to DMSO as the negative control and baseline of activity. Using a type of enzyme reporter, loss-of-signal activity can be used to understand changes in the enzymatic activity as they relate to the gene NTRK1. Furthermore, this assay endpoint can be referred to as a primary readout, because this assay has produced multiple assay endpoints where this one serves a enzymatic activity function. To generalize the intended target to other relatable targets, this assay endpoint is annotated to the kinase intended target family, where the subfamily is receptor tyrosine kinase. […]

For assay [2], the target named is human Vascular Endothelial Growth Factor Receptor 3 (VEGFR3), FLT4 (gene 2324) (UniProt P35916). The experiment in a line: NVS_ENZ_hVEGFR3: NovaScreen (NVS) Enzymatic Assay for human Vascular Endothelial Growth Factor Receptor 3 (VEGFR3) (AID 2283229). Summed up: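 Cell-free recombinant VEGFR3 kinase reaction with fluorescent substrate, read 1 h after dosing by electrophoretic mobility shift separation of substrate and product. Single-concentration duplicate screen at 25 uM, then concentration-response up to 50 uM; loss of activity versus DMSO.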

Inconclusive results are not listed. Active and inactive are the calls of the source. How the source made its calls: active means hit-call score of the fitted dose curve at least 0.9, where 1 is the maximum; inconclusive means response in the unintended direction; inactive means score below 0.9.

Sequence of human Tropomyosin Receptor Kinase A (TRKA), NTRK1 (gene 4914) (P04629 whole entry, looked up): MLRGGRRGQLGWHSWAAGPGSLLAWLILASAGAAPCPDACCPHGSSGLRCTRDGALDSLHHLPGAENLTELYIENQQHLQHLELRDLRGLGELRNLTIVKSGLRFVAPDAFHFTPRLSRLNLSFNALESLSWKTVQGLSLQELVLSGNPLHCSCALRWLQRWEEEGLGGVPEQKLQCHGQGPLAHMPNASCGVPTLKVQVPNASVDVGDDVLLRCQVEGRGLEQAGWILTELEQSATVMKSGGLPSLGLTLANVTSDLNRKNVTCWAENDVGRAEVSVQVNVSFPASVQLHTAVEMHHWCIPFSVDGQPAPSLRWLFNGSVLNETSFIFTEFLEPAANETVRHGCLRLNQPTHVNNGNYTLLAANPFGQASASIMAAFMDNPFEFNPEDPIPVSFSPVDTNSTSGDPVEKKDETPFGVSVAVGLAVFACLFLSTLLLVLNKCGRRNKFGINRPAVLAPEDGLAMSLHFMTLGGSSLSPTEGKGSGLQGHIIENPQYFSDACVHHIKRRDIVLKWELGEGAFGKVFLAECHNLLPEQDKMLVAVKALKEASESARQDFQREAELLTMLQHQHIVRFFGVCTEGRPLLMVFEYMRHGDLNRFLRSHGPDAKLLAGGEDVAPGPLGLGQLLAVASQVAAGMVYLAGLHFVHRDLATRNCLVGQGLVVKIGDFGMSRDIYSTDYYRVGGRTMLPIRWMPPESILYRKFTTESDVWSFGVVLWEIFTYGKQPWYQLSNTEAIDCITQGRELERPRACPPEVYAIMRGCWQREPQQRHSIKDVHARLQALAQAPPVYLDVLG
Sequence of human Vascular Endothelial Growth Factor Receptor 3 (VEGFR3), FLT4 (gene 2324) (P35916 whole entry, looked up): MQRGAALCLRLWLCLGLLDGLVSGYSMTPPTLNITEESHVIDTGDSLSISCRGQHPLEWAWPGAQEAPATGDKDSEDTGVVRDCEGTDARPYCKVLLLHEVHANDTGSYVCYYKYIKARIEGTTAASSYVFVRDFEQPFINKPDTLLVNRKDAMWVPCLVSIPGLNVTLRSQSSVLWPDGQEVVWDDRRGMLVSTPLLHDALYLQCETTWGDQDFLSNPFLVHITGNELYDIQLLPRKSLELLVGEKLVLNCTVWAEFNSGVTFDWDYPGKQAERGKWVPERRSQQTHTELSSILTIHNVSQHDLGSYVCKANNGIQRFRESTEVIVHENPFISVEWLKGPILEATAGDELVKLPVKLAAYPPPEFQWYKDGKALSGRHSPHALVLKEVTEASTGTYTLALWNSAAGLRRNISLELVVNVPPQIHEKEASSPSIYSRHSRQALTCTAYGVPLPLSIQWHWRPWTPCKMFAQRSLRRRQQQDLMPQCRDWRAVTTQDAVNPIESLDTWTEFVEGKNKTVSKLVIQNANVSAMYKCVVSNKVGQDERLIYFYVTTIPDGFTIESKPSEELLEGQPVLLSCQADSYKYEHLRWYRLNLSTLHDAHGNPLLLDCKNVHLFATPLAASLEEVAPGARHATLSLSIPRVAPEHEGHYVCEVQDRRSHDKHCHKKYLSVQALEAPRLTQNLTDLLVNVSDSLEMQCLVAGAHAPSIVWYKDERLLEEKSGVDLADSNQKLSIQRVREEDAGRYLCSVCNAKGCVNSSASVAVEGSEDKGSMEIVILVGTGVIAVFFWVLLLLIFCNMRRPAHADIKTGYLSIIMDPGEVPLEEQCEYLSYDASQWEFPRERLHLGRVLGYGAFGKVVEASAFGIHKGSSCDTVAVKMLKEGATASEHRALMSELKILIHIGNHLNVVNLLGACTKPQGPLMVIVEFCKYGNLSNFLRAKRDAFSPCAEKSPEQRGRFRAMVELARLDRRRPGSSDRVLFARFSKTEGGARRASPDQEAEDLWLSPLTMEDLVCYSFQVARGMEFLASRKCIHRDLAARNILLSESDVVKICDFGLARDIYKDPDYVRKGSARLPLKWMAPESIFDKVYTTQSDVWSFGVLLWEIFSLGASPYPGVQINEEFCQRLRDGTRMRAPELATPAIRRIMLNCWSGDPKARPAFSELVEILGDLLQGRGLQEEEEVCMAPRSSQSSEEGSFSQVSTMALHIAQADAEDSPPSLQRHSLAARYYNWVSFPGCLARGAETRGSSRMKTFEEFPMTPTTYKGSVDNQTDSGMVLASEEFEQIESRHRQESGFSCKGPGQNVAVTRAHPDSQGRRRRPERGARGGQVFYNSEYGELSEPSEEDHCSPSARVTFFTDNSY

Regarding `CCN(CC)CCOc1ccc(C(=C(Cl)c2ccccc2)c2ccccc2)cc1`, the outcome in assay [1] was inactive. In the case of `O=C(O)CC(O)(CC(=O)O)C(=O)O`, in assay [1], the result was inactive. As for `O=C(O)c1[nH]n(-c2ccc(S(=O)(=O)O)cc2)c(=O)c1N=Nc1ccc(S(=O)(=O)O)cc1`, in assay [2], the call was inactive. What is called AC50 is the concentration giving half of the maximal activity seen. On to `CCCCCCCCCCCCCCCCO`, for which the AC50 in assay [2] is 46.6 µM (active).
